Results filed as inconclusive are left out. A number with no mark means an inactive call. Active and inactive are the calls of the source. The call rests on the fitted dose curve; in most records, active means well fitted inhibition curve with a large enough effect; inconclusive means small, poorly fitted or top-dose-only effect; inactive means flat fitted curve, though single readings scatter.
System: Zika virus NS2B-NS3 protease
Assay: Primary screen GU AMC qHTS for Zika virus inhibitors (AID 1347154); further: nearly all actives have a fitted effect of over 70% in size;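 on activity change, negative = inhibition: 0% = no-inhibitor control and -100% = no-enzyme control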
Conditions: Zika NS2B-NS3 unlinked protease, AMC fluorogenic substrate; series mostly up to 54.1 µM; activity change, negative = inhibition: at the top concentration
In short: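 Unlinked Zika NS2B hydrophilic domain–NS3 protease complex at 25 nM in 10 mM Tris-HCl pH 8.0, 0.01% Tween 20, with an AMC peptide substrate. Fluorescence change (340/450 nm) over 15 min at room temperature, normalized to controls, fitted to 4-parameter Hill.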
Potency means the concentration at half of the fitted maximal effect.

| SMILES | activity change, negative = inhibition | Potency |
| --- | --- | --- |
| Nc1ccc(Cl)cc1N | -6.01% [at 104 µM] | – |
| CC(=CCCC1=CCC(C2=CC(=O)OC2O)OC1O)CCC1=C(C)CCCC1(C)C (stereo not given) | -3.81% | – |
| CCc1c(C(=O)C(N)=O)c2c(OCC(=O)O)cccc2n1Cc1ccccc1 | 2.78% | – |
| O=C(Oc1ccc([N+](=O)[O-])cc1)N1CCN(Cc2cccc(Oc3ccccc3)c2)CC1 | -7.81% | – |
| C[C@]12CC[C@H]3[C@@H](CCC4=CC(=O)CC[C@@]43C)[C@H]1CC[C@H]2O | 1.08% | – |
| O=S(=O)(O)C(F)(F)C(F)(F)C(F)(F)C(F)(F)C(F)(F)C(F)(F)C(F)(F)C(F)(F)F | – | 11.2 µM (active) |
| O=C(NCC1CCOCC1)c1cnc(Nc2ccc(Cl)cc2Cl)nc1C(F)(F)F | 16.5% | – |
| O=[N+]([O-])c1c2ccccc2cc2ccccc12 | -3.52% [at 104 µM] | – |
| COC1=C[C@@H]2[C@@H]3Cc4ccc(OC)c(O)c4[C@]2(CCN3C)CC1=O | 19.4% | – |
| Cc1nc(-c2ccc(-c3ccc(C(=O)N4CCc5cc6c(cc54)C4(CCN(C)CC4)CO6)cc3)c(C)c2)no1 | 24.4% | – |
| C1=C2CCCN[C@H]2[C@@H]2C[C@H]1[C@@H]1CCCCN1C2 | 10.5% | – |
| ClC1=C(Cl)[C@]2(Cl)[C@@H]3[C@@H]4C[C@@H]([C@H]5O[C@@H]45)[C@@H]3[C@@]1(Cl)C2(Cl)Cl | -12.5% [at 104 µM] | – |
| CCOC(=O)Nc1ccc(NCc2ccc(F)cc2)cc1N | 8.79% | – |
| O=[N+]([O-])/N=C1\NCCN1Cc1ccc(Cl)nc1 | -6.44% | – |
| CC(O)=C(C#N)C(=O)Nc1cc(Br)ccc1Br | -9.8% | – |
| CC1(N2CCC(n3c([C@@H]4CCCNC4)nc4ccccc43)CC2)CCCCCCC1 | 4.16% | – |
| CC(=O)Nc1ccc(OC[C@](C)(O)C(=O)Nc2ccc([N+](=O)[O-])c(C(F)(F)F)c2)cc1 | 1.48% | – |
| CCN1CCN(C(=O)Cc2ccc(Nc3ncc(F)c(Nc4ccc(C(=O)Nc5ccccc5Cl)cc4)n3)cc2)CC1 | -6.17% | – |

| SMILES | activity change, negative = inhibition | Potency |
| --- | --- | --- |
| O=c1cccc2n1CC1CNC[C@H]2C1 | – | inactive |
| O=S(=O)(F)Cc1ccccc1 | 10.1% | – |
| CCOC(=O)c1cncn1[C@H](C)c1ccccc1 | 6.85% | – |
| Cc1ccc(Cl)c(O)c1 | 1.71% | – |
| CCOP(=O)(OCC)C(C)NC(=O)N(CCCl)N=O (stereo not given) | 12.6% | – |
| COCC1(CO)C(=O)C2CCN1CC2 (stereo not given) | 7.13% | – |
| C=C[C@@H]1CN2CCC1C[C@H]2[C@H](O)c1ccnc2ccccc12 (stereo not given in full) | -5.26% | – |
| NC1=NC(=O)N2CC12 (stereo not given) | 17.3% | – |
| CCCCCCCCCC(CC)c1ccc(S(=O)(=O)O)cc1 (stereo not given) | – | 11.7 µM (active) |
| CC(O)CN1CCN(CC(=O)[O-])CCN(CC(=O)[O-])CCN(CC(=O)[O-])CC1.[Gd+3] (stereo not given) | -1.53% | – |
| COc1ccc2c(c1)[C@]13CCCCC1C(C2)N(C)CC3 (stereo not given in full) | 2.49% | – |
| Cc1cc(O)ccc1Cl | -0.786% | – |
| COc1nn(CSP(=S)(OC)OC)c(=O)s1 | 2.6% [at 104 µM] | – |
| Fc1cc(Br)ccc1CBr | 0.795% | – |
| O=C1C=CC[C@@H]2[C@H]3CCCN4CCC[C@@H](CN12)[C@@H]34 | 7.26% | – |
| Nc1ccc(Sc2ccc(N)cc2)cc1 | 3.99% [at 104 µM] | – |
| COc1ccc(C(c2ccc(OC)cc2)C(Cl)(Cl)Cl)cc1 | -8.26% [at 104 µM] | – |
